# From PubChem BioAssay AID376 (PDSP, 2006)
# The whole screen tested about 2,000 compounds, of which about 250 (12%) were called active. The sample holds actives, similar compounds and a random draw of the others, so the mix is not that of the screen. No stated cut-off is given here; in the data, active means hERG blockade below about -20% or above about 20%; inactive means in between.
# Target: Voltage-gated inwardly rectifying potassium channel KCNH2 (Homo sapiens) (UniProt Q12809)
# Assay: KCNH2 potassium channel function modulators, cell-based (AID 376);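 further: 0% = buffer alone and 100% = reference blocker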
# Conditions: hERG-expressing cells, channel activity single-concentration screen; concentration not given here
# Chain of Voltage-gated inwardly rectifying potassium channel KCNH2 (Homo sapiens) (Q12809 whole entry, looked up): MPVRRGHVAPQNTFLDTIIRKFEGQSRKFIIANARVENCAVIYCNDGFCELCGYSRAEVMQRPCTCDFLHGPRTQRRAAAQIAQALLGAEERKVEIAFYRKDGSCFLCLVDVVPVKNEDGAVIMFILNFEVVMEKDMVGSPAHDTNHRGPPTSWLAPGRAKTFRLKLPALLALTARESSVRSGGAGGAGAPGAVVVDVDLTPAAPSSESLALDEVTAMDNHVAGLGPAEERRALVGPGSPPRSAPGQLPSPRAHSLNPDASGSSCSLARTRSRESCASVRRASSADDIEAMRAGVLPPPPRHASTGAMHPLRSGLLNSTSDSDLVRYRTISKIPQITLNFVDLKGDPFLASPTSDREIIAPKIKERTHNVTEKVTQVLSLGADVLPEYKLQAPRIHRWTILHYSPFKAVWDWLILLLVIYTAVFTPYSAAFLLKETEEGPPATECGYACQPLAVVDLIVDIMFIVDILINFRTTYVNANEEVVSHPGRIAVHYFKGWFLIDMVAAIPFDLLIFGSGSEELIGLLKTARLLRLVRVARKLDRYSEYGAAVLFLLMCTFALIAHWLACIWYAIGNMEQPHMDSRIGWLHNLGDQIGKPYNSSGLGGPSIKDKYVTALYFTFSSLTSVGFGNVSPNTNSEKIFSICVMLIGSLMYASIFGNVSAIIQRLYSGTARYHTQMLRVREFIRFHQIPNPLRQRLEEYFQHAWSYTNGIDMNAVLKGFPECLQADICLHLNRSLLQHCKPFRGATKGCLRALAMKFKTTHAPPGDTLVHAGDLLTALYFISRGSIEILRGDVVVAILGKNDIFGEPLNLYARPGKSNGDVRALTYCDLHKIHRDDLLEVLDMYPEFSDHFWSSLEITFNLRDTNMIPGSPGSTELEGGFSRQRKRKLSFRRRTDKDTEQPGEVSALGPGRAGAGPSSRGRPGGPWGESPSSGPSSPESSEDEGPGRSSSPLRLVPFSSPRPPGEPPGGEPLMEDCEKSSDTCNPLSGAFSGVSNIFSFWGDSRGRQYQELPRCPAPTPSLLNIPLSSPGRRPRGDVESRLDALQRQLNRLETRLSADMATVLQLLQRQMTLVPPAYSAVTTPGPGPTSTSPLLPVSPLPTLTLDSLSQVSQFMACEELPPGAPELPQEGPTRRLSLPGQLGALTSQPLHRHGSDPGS
row,Compound,hERG blockade
1,CN(C)c1ccc(C(=C2C=CC(=[N+](C)C)C=C2)c2ccccc2)cc1,40.6% (active)
2,NCOC(=O)Cc1ccc(Br)cc1,-16.9% (inactive)
3,Nc1[nH]c(=S)[nH]c(=O)c1N=Nc1c(Br)cc(S(N)(=O)=O)cc1Br,6.92% (inactive)
4,c1ccc2c[n+](Cc3ccnc4ccccc34)ccc2c1,16.2% (inactive)
5,c1cc(-c2sc(-c3ccncc3)c(-c3ccncc3)c2-c2ccncc2)ccn1,22.4% (active)
6,NCc1nnn(Cc2ccccc2)c1N,0.879% (inactive)
7,N#CC(C#N)=CNCCN1CCN(C=C(C#N)C#N)CC1,-5.6% (inactive)
8,CC(CC(N)C(=O)O)C(=O)O (stereo not drawn),1.62% (inactive)
9,CCC(=O)Nc1ncnc2ncn(C(=O)CC)c12,12.6% (inactive)
10,CC(C)N1CCN(c2ccncc2S(=O)(=O)N2CCCCC2)CC1,4.4% (inactive)
11,N=C(N)SC1c2ccccc2-c2cc([N+](=O)[O-])ccc21 (stereo not drawn),50.8% (active)
12,O=C1c2ccccc2-c2ccc(N=[N+]([O-])c3ccc4c(c3)C(=O)c3ccccc3-4)cc21,-2.94% (inactive)
13,N=C(N)SCc1cccc(-c2nc3ccccc3c(=O)o2)c1,-5.77% (inactive)
14,NC(CSCc1ccccc1)C(=O)O (stereo not drawn),-2.53% (inactive)
15,O=C(O)c1cc(-c2ccc(-c3ccccc3)cc2)nc2cc3ccccc3cc12,12.2% (inactive)
16,Cc1cc(C(C)(C)C)c(OCCCN2CCOCC2)c(C(C)(C)C)c1,20.8% (active)
17,NS(=O)(=O)c1ccc(N=C2C(=O)Nc3ccccc32)cc1,-20.3% (active)
18,S=C(Nc1ccc2cn[nH]c2c1)Nc1ccc2cn[nH]c2c1,-19.3% (inactive)
19,NC1(C(=O)OCc2ccccc2)CCCC1,15.7% (inactive)
20,O=C(O)CSCCc1ccccc1,5.62% (inactive)
21,OC(c1cc(C23CC4CCC2CC(C4)C3)nc2c(Cl)cc(Cl)cc12)C1CCCCN1 (stereo not drawn),-0.23% (inactive)

row,Compound,hERG blockade
1,O=C(O)CC(Cc1ccc2c(c1)OCO2)C(=O)O (stereo not drawn),6.12% (inactive)
2,Nc1c(S(N)(=O)=O)cc(S(N)(=O)=O)cc1S(N)(=O)=O,11.4% (inactive)
3,NC(=S)SCCC(=O)O,0.17% (inactive)
4,NS(=O)(=O)c1ccc(N=Nc2ccc(O)c(C(=O)O)c2)cc1,-6.41% (inactive)
5,c1ccc(C(CCN2CCCC2)c2ccccn2)cc1 (stereo not drawn),3.48% (inactive)
6,Nc1ccc(-c2ccc(Nc3cc(S(=O)(=O)O)c(N)c4c3C(=O)c3ccccc3C4=O)cc2)c(S(=O)(=O)O)c1,14.3% (inactive)
7,CSC12C(=O)CC3(C)C(CCC3(O)C(=O)CO)C1CCC1=CC(=O)CCC12C (stereo not drawn),3.28% (inactive)
8,c1ccc(CCNCc2ccco2)nc1,-7.49% (inactive)
9,CC(C)C(Sc1nc(N)nc2nc[nH]c12)C(=O)O (stereo not drawn),1.36% (inactive)
10,CC(=O)Nc1nc(NC(C)=O)c2[nH]c(CO)nc2n1,0.0402% (inactive)
11,CCC1(O)C(=O)OCc2c1cc1n(c2=O)Cc2cc3c(CN(C)C)c(O)ccc3nc2-1 (stereo not drawn),21.4% (active)
12,Cc1[nH]c2c(C)ccc(C)c2c1CC(=O)O,-7.4% (inactive)
13,O=C(O)CSc1ccc(N=C=S)cc1,3.98% (inactive)
14,O=C(CSc1nc2ccccc2s1)c1sc2sc3ccccc3[n+]2c1O,1.71% (inactive)
15,O=C(O)Cn1ccnc1[N+](=O)[O-],-10.9% (inactive)
16,CN(CC(=O)O)Cc1c(O)c(Cl)cc(Cl)c1Cl,-16.4% (inactive)
17,CS(=O)(=O)c1ccc(C=NNC(N)=S)cc1,-0.277% (inactive)
18,Nc1nc(N)[n+]([O-])c(N)c1NCO,-6.48% (inactive)
19,Cn1ncc2c(Cl)ncnc21,12.1% (inactive)
20,NC(Cc1ccccc1)C(=O)O (stereo not drawn),16.4% (inactive)
21,Clc1nc(NCCc2ccccc2)c2ncn(-c3ccccc3)c2n1,34.7% (active)

row,Compound,hERG blockade
1,CC[N+](C)(CC)CCN1C(=O)c2ccccc2S1(=O)=O,-0.137% (inactive)
2,Cn1c(N)c(N=Nc2ccc(S(N)(=O)=O)cc2)c(=O)n(C)c1=O,31.1% (active)
3,O=C(O)CCc1nc(-c2ccccc2)c(-c2ccccc2)o1,1.96% (inactive)
4,COc1c2c(c3c(c1CCC(=O)O)OC(C)(C)C=C3)OC(C)(C)C=C2,-28.9% (active)
5,NCCCc1c(-c2ccccc2)nc(N)[nH]c1=O,-2.69% (inactive)
6,O=S1(=O)CCN(c2ccccc2CC(c2c[nH]c3ccccc23)c2c[nH]c3ccccc23)CC1,32.2% (active)
7,S=C(S)NCCCn1ccnc1,-3.79% (inactive)
8,NC(N)=NC(N)=Nc1ccc(S(=O)(=O)O)cc1,-3.84% (inactive)
9,NC(=O)C1CCCN1Cc1ccc2c(c1)OCO2 (stereo not drawn),-14.4% (inactive)
10,CC(=O)n1c(COS(C)(=O)=O)nc2ccccc21,4.86% (inactive)
11,O=[N+]([O-])c1cc(Cl)cc2c1nc(NCCO)c1ccccc12,38% (active)
12,O=C(O)c1ccccc1C(=O)c1ccc2c(c1)Cc1ccccc1-2,-16.1% (inactive)
13,Clc1ccc2c(NCCNc3ccnc4cc(Cl)ccc34)ccnc2c1,0.444% (inactive)
14,O=c1[nH]c(SCc2cccc([N+](=O)[O-])c2)nc2nc[nH]c12,7.87% (inactive)
15,COc1ccc(N(CC(=O)O)N=O)cc1,1.49% (inactive)
16,NS(=O)(=O)c1ccc(NCc2cnc3ccccc3n2)cc1,-7.4% (inactive)
17,CC1(c2ccccc2)OC2CC3C4CCC5=CC(=O)C=CC5(C)C4(F)C(O)CC3(C)C2(C(=O)CO)O1 (stereo not drawn),6.41% (inactive)
18,OCC1OC(N2CCN(C3OC(CO)C(O)C(O)C3O)CC2)C(O)C(O)C1O (stereo not drawn),-5.49% (inactive)
19,COc1ccc(NCc2c(O)ccc3ccccc23)cc1,-7.42% (inactive)
20,O=C1C=CC(=Nc2cccc3c(N=C4C=CC(=O)O4)cccc23)O1,-12% (inactive)
21,OC(CCN1CCCCC1)(c1ccccc1)c1ccccc1,11.6% (inactive)
